# SMARCA2 act: increases SMARCA2 function in MMTV reporter cells; MG213 cells, MMTV-luciferase reporter, dexamethasone, overnight; activation, % at 9.1 µM; 1% of 370,000 active; AID 652017; in the data active = activation above about 7.8%;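 note: 0% = vehicle wells and 100% = reference activator wells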
# SKN-1 inh: blocks SKN-1 activity in C. elegans; inhibition, % at 21.8 µM; 0.49% of 360,000 active; C. elegans VP596 Pgst-4::GFP/RFP ratio, acrylamide-induced, 24 h;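 active = interference check ratio from 0.5 to 1.5 plus GFP to RFP signal ratio inhibition reaching or exceeding a fixed threshold, cut at about 30% in these data, passing the limit was not always enough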
# esBAF inh: inhibitors of esBAF chromatin remodeling in mouse ES cells; Bmi1-luciferase knock-in reporter, 24 h; 100% = twice the neutral-well signal; reporter increase, % at 12.5 µM; 2% of 350,000 active; AID 602393; in the data active = activation above about 40%;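 note: 0% = median of the plate's neutral control wells and 100% = double that signal; a rise in the Bmi1 reporter signal indicates esBAF inhibition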
# GRIN3A LBD mod: modulators (binders) of human NR3A ligand-binding domain. Tm shift relative to glycine control, % at 25 µM. NR3A LBD differential scanning fluorimetry, Tm shift; 0% = protein alone, 100% = glycine-bound protein. 2.5% of 340,000 active;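 active = melting temperature shift of at least 10% of the positive control shift, at one fixed dose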
# NadD block: blocks S. aureus nicotinate mononucleotide adenylyltransferase; purified NadD enzyme, colorimetric absorbance read-out; inhibition, % at 20 µM; 0.78% of 360,000 active; AID 602399; in the data active = inhibition above about 26%
# Vif inh: blocks HIV Vif function. inhibition, % at 7.49 µM. AID 602346. HEK293T cells, Vif self-association by quenched fluorescence, imaging, 24 h. 0.35% of 340,000 active; in the data active = inhibition above about 50%, passing the limit was not always enough
# SMARCA2 act conf: confirmation of SMARCA2 (BRM) function activators; shares compounds with SMARCA2 act; MG213 cells, MMTV-luciferase with dexamethasone, luminescence, overnight; MG213 cells expressing E1A, Rb sequestered; DMSO wells 0%, reference activator 100%; activation, % at 9.1 µM; 30% of 3,500 active; AID 652260;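 active = activation above its plate's cutoff, the mean activation of tested wells plus 3 SD, cut at about 7.9% in these data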
# VP16 Luc act: counter-screen for SMARCA2 activators: GAL4-VP16 luciferase reporter activation. shares compounds with SMARCA2 act. HEK293 GAL4-VP16 pG5luc reporter, luciferase luminescence; scaled: DMSO wells 0%, SAHA wells 100%. activation, % at 9.1 µM. 41% of 3,500 active;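 active = activation above the solvent-only control well mean plus 3 SD, averaged across control plates, cut at about 5.2% in these data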
# The depositor's hits bear a star; ? = inconclusive; · = no result shown. In the library only some 5.2% were active in any assay of this set; here they are far more common.
SMILES,SMARCA2 act,SKN-1 inh,esBAF inh,GRIN3A LBD mod,NadD block,Vif inh,SMARCA2 act conf,VP16 Luc act
Cn1c(-c2ccccc2)c(/C=N/NC(=O)c2cccnc2)c2ccccc21,12*,-11,·,-2,6,6,6,2
Cc1cc(OCC(=O)NC(C)C)cc(C)c1Cl,11*,7,1,-3,-5,-7,-5,-1
O=C(COc1ccccc1)NNC(=O)c1cc2ccccc2o1,9.6*,9,·,-3,0,-4,1,2
C[C@@H]1C(c2cccc(Cl)c2)=NN(c2ccccc2)[C@H]1C(=O)N1CCOC1=O,-1,-1,2,2,0,-3,·,·
COc1ccc(OCCC(=O)OCC(=O)NCc2ccccc2)cc1,9.8*,3,·,0,0,·,-1,2
Cc1noc(C)c1NC(=O)Nc1ccc2c(c1)CC(=O)N([C@@H](C)CO)C[C@H](C)[C@@H](CN(C)S(C)(=O)=O)O2,·,·,-3,·,·,·,·,·
O=C(N/N=C/c1ccccn1)c1ccc(Br)cc1,12*,3,·,-2,2,5,-8,25*
Cn1c(C(=O)N2CCN(Cc3ccccc3)CC2)cc2c(=O)n(C)c3ccccc3c21,8.9*,-3,1,-2,12,-3,4,0
O=C(Cn1sc2ccccc2c1=O)Nc1ccccc1,12*,10,-1,·,-4,-5,6,0
CCC1([N+](=O)[O-])COC(C=Cc2ccccc2)OC1 (centres undefined),9.7*,2,54*,-1,-2,0,5,4
Oc1ccccc1-c1nnc(-c2ccc(C(F)(F)F)cc2)o1,9.9*,6,?,1,3,-3,4,6.9*
Cc1occc1C(=O)N/N=C/c1ccccc1[N+](=O)[O-],8.2*,6,·,-1,3,-5,6,9.0*
COc1ccc(Cn2cc3c(-c4ccc(F)cc4)nnc-3c3cc(OC)c(OC)cc32)cc1,22*,-22,2,-17,14,183,47*,0
COc1cccc(CSc2nc3ccncc3[nH]2)c1,9.3*,5,6,-2,-7,-5,6,7.0*
CC(C)C#Cc1ccc2c(c1)O[C@H](CN(C)C(=O)C1CC1)[C@H](C)CN([C@H](C)CO)S2(=O)=O,·,·,3,·,·,·,·,·
COc1ccc(C2=NN(S(C)(=O)=O)C(c3cccs3)C2)cc1 (centres undefined),10*,-18,·,1,-2,1,8.1*,6.5*
COc1ccc(CN(C)C[C@@H]2Oc3ccc(NC(=O)CCC(F)(F)F)cc3CC(=O)N([C@@H](C)CO)C[C@H]2C)cc1,·,·,0,·,·,·,·,·
COc1ccc(S(=O)(=O)N2Cc3ccccc3CC2C(=O)Nc2nccs2)cc1 (centres undefined),9.8*,26,50*,-2,0,-3,4,3
Cc1ccc(/C=C2\CCC(C3CCCC3)C2=O)cc1 (centres undefined),1,6,·,2,2,5,·,·
N=c1c(C(=O)NCC2CCCO2)cc2c(=O)n3ccccc3nc2n1C1CCCC1 (centres undefined),1,4,-1,0,-1,-7,·,·
C[C@@H]1CN([C@H](C)CO)C(=O)c2cc(NS(C)(=O)=O)ccc2O[C@@H]1CN(C)S(=O)(=O)c1cccs1,·,·,4,·,·,·,·,·
O=C(N[C@H]1CC[C@@H](CCNS(=O)(=O)c2ccc(F)cc2)O[C@@H]1CO)c1cccnc1,·,·,0,·,·,·,·,·
CCCOc1ccc(/C=N/O)cc1,6,4,3,2,1,8,·,·
COC(=O)c1sccc1NC(=O)c1ccc(C)o1,2,-3,5,5,-9,1,·,·
C[C@@H]1CN([C@H](C)CO)C(=O)CCCn2cc(nn2)CO[C@@H]1CN(C)Cc1cccc2c1OCCCO2,·,·,-7,·,·,·,·,·
SMILES,SMARCA2 act,SKN-1 inh,esBAF inh,GRIN3A LBD mod,NadD block,Vif inh,SMARCA2 act conf,VP16 Luc act
CC(Oc1ccc(Cl)cc1Cl)C(=O)NC1CCSC1=O (centres undefined),8.3*,11,0,1,2,9,1,1
COc1ccc2c(COC(=O)c3n[nH]c4ccccc34)cc(=O)oc2c1,9.5*,3,46*,-17,21,2,6,11*
COc1ccccc1C1=NOC(CN2C(=O)c3ccccc3S2(=O)=O)C1 (centres undefined),15*,5,·,1,-5,-2,7,9.1*
CCN(/C=N/c1sc2c(c1C#N)CCCCC2)CC,8.0*,-6,·,1,1,-14,8.7*,7.7*
Cn1cnc([N+](=O)[O-])c1S(=O)(=O)Oc1ccccc1,20*,-3,-86,0,1,-3,-14,6.3*
O=C(Oc1c(CN2CCOCC2)cc(Cl)c2cccnc12)c1cccs1,33*,8,-10,-4,2,-3,16*,1
CO[C@@H]1CN(C)C(=O)c2cc(NC(=O)C3CCCC3)ccc2OC[C@@H](C)N(C)C[C@@H]1C,·,·,2,·,·,·,·,·
COc1ccc2nc3cc(Cl)ccc3c(Nc3cc(CN4CCCC4)c(O)c(CN4CCCC4)c3)c2n1,68*,-1,5,·,-62,-12,256*,3
Nc1nonc1-n1nnc(C(=O)N/N=C/C2CC=CCC2)c1CSc1ccccc1 (centres undefined),-2,5,·,2,2,-4,·,·
O=C(Nc1ccc(S(=O)(=O)N2CCCCC2)cc1)c1ccccc1Cl,-4,29,5,-4,1,-3,·,·
CCOC(=O)c1cc(-c2cccc(C(F)(F)F)c2)nc2nc(SC)[nH]c(=O)c12,7,8,·,-3,3,·,·,·
O=C(NCCCCc1ccccc1)NC[C@@H]1CC[C@@H](Cc2ccc(-c3ccccc3)cc2)O1,-4,7,1,-1,1,-27,·,·
Cn1nnc2cc(NC(=O)Nc3ccccc3F)ccc21,7,-5,22,·,-5,0,·,·
CC1(CCCN2C(=O)c3ccccc3C2=O)OCCO1,10*,7,·,0,5,-2,5,4
CC(C)c1ccc(NC(=O)C(c2ccc3c(c2)OCO3)N2CCCCC2)cc1 (centres undefined),0,4,-4,-3,0,·,·,·
COCC(=O)N1C[C@H]2[C@@H](c3ccccc31)[C@H](CO)N2C(=O)c1ccncc1,·,·,-2,·,·,·,·,·
O=C(Nc1ccccc1F)N[C@@H]1CC[C@@H](CCNS(=O)(=O)c2ccccc2)O[C@@H]1CO,·,·,8,·,·,·,·,·
CS(=O)(=O)N1[C@@H](C#N)[C@H](c2ccc(-c3ccccc3F)cc2)[C@@H]1CO,·,·,-6,·,·,·,·,·

# Assay outcomes (PubChem)
